Screening results (PubChem)
An excerpt weighted towards active compounds, which were near 9.2% of everything screened.
ALDH1A1 block = inhibitors of human aldehyde dehydrogenase 1A1; Purified ALDH1A1, NADH fluorescence, propionaldehyde substrate; Potency, µM (series often up to 75.3 µM), for the others: at the highest dose activity, negative = inhibition, usual class: inhibitors; 7.3% of 220,000 active; AID 1030;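 also: plate controls were no enzyme wells and a reference inhibitor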
Target sequence (P00352 whole entry, looked up): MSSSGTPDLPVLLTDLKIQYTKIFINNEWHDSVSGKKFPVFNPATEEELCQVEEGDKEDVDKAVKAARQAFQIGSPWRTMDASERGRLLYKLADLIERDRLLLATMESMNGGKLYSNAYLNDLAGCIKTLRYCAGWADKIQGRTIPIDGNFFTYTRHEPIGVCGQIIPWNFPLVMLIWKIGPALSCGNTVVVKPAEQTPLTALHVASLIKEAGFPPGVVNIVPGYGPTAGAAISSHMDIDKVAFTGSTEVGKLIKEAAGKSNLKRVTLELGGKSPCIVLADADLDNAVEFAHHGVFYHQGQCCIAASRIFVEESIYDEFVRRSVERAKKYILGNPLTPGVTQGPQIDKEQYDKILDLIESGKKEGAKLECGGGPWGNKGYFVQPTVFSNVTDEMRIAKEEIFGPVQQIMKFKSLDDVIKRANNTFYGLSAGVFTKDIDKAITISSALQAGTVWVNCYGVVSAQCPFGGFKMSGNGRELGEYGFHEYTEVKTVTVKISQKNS
HttQ103 aggreg = reduces HttQ103-GFP aggregates in PC12 cells. PC12 HttQ103-GFP aggregates, Acumen cytometry, 40 h. Potency, µM (series often up to 46.1 µM), for inactives: top-dose activity change, negative = inhibition, hits mostly inhibitors. 1.1% of 220,000 active. AID 1688; active = well fitted curve in the direction sought with a large enough effect; inconclusive = small, poorly fitted or top-dose-only effect, or another doubt; inactive = no such curve, though single readings can be large; an effect the other way counts as inactive or inconclusive; also: % is scaled to controls: 0 for no effect and ±100 for the full control effect; nearly all actives have a fitted effect of over 60% in size
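Aggregate formation scored by laser-scanning cytometer (488 excitation, 500–530 emission) in lysed PC12 cells expressing Q103-GFP after 100 nM tebufenozide induction; library tested in dose series, with ATPLite reagent added in the multiplex.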
LMNA splice mod = changes lamin A minigene splicing in HeLa cells; HeLa LMNA splicing GFP/RFP minigene ratio, 48 h; Potency, µM (doses to about 46.1 µM), for the others: at the top dose ratio change, negative = inhibition, usual class: inhibitors; 0.01% of 200,000 active; AID 1487; active = well fitted inhibition curve with a large enough effect in the signal ratio, with a control signal flat, not every such curve was filed as active; inconclusive = small, poorly fitted or top-dose-only effect, or effect the other way, or a change in a side signal; the % refers to the signal ratio; also: % is scaled to controls: 0 for no effect and ±100 for the full control effect
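Read-out is the ratio of GFP to DsRed2 object intensity, acquired by 488 nm laser-scanning cytometry on HeLa lamin A-EGFP minigene reporter cells. Compound incubation 48 hrs at 37 °C in Opti-MEM with 2% FBS; DMSO 0.5% final.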
KDM4E inh = inhibitors of human JMJD2E histone demethylase; JMJD2E catalytic domain, FDH-coupled NADH fluorescence (FDH is formaldehyde dehydrogenase); Potency, µM (doses to about 57.1 µM), without a hit: top-dose activity change, negative = inhibition, actives largely listed as inhibitors; 1.6% of 230,000 active;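 also: 0% = wells with enzyme and -100% = buffer wells without enzyme; nearly all actives have a fitted effect of over 50% in size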
HTT cytoprotect = Huntington cell model cytoprotection by ATP luminescence; PC12 HTT-Q103 induced, cytoprotection, ATP luminescence, 40 h; Potency, µM (series often up to 56.4 µM), without a hit: cytoprotection (ATP increase), actives largely listed as activators; 0.14% of 230,000 active; AID 1471; active = well fitted curve in the direction sought with a large enough effect; inconclusive = small, poorly fitted or top-dose-only effect, or another doubt; inactive = no such curve, though single readings can be large; an effect the other way counts as inactive or inconclusive; also: % of control where 0% means no effect; nearly all actives have a fitted effect of over 45% in size
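Rat PC12, Q103 Htt exon1-GFP fusion, ecdysone promoter; tebufenozide inducer 100 nM final; compound titration; qHTS, 1500 cells/well; ATPlite luminescent read.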
HPGD block = inhibitors of human 15-hydroxyprostaglandin dehydrogenase (HPGD); purified HPGD, NADH fluorescence kinetic, PGE2 substrate; Potency, µM, for inactives: at the top dose activity change, negative = inhibition, usual class: inhibitors; 4.3% of 150,000 active; AID 894; also: % is scaled to controls: 0 for no effect and ±100 for the full control effect
Target sequence (P15428 whole entry, looked up): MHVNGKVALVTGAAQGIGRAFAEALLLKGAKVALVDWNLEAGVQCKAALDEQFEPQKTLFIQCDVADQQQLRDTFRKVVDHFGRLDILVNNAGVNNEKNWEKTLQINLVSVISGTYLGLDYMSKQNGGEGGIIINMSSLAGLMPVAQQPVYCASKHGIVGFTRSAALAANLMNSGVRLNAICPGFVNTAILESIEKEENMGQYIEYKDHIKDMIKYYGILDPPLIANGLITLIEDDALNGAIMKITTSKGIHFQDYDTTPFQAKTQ
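NADH formation kinetics: reaction with 30 uM PGE2 and 1 mM NAD+ (final), 20 nM enzyme, Tris-HCl pH 8 with Tween 20, after 15 min compound preincubation at room temperature. Fluorescence change, last versus first of five reads.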
The depositor's hits bear a star; ? = inconclusive; . = no result shown; ! = not active in a repeat; [ ] = dose if it differs, or a comment. Unless noted, calls follow the shape of the dose curve; as a rule, active = well fitted inhibition curve with a large enough effect (not every such curve was filed as active); inconclusive = small, poorly fitted or top-dose-only effect, or another doubt; inactive = no such curve, though single readings can be large or run the other way. Potency is read from the fitted curve at half-maximal effect.

SMILES	ALDH1A1 block	HttQ103 aggreg	LMNA splice mod	KDM4E inh	HTT cytoprotect	HPGD block
COC(=O)c1sccc1NC(=O)CN(C)NS(=O)(=O)c1ccc([N+](=O)[O-])cc1	1.58µM*	-17.7%	10.1%	-5.2%	-43.5%	-18.1%
C[C@H]1CC(C)(C)C[C@@](OCCN2CCCCC2)(c2ccccc2)C1	6.9%[13.5 µM]	.	.	.	-11.7%[10 µM]	-3.8%
Cc1ccc(S(=O)(=O)NCC2CCC(C(=O)NCc3ccco3)CC2)cc1 (stereo not drawn)	2.82µM*	-0.4%	14.8%	-8.1%	12.3%[10 µM]	-16.3%
Cc1sc2nc(SCC(=O)C(C)(C)C)n(Cc3ccco3)c(=O)c2c1C	?	-15.7%	?	3.1%	-49.0%	-26.1%
Cc1ccc(C)c(S(=O)(=O)N2CCN(C(C(=O)Nc3ccc(F)cc3)c3ccccc3)CC2)c1 (stereo not drawn)	11.2µM*	-25.9%	-13.4%	-1.9%	-4.7%[10 µM]	-13.0%
CC[n+]1ccc(/C=C2\Sc3ccccc3N2CCCS(=O)(=O)[O-])c2ccccc21	-11.5%	.	?	?	.	.
C[C@H]1CCCC=CC2C[C@H](OC(=O)CN(C)C)C[C@@H]2[C@@H](O)/C=C\C(=O)O1 (stereo partly drawn)	-7.9%[13.5 µM]	.	.	.	-72.3%[10 µM]	0.6%
COc1ccc(CCNC(=O)CCC2COc3ccccc3O2)cc1OC (stereo not drawn)	12.6µM*	-23.8%	4.2%	6.9%	-15.6%	-10.3%
CCCCn1c(SCc2ccc(C(=O)OC)o2)nc2cc(S(N)(=O)=O)ccc21	25.1µM*	7.0%	?	-21.0%	-2.7%[10 µM]	-24.6%
CC(=O)c1ccc(-n2c(-c3cc(-c4ccco4)[nH]n3)n[nH]c2=S)cc1	-8.8%	24.4%	2.9%	-8.1%	-28.9%	5.62µM*
CC(C)(C)NS(=O)(=O)c1cccc(S(=O)(=O)c2cccc(S(=O)(=O)NC(C)(C)C)c2)c1	4.5%	-11.0%	?	?	-21.2%	20µM*
CCC(C)NC(=O)c1sc2ncccc2c1-n1c(C)ccc1C (stereo not drawn)	.	.	8.6%[46 µM]	.	.	.
CC(C(=O)NC(=O)NCc1ccccc1)N1C(=O)c2ccccc2C1=O (stereo not drawn)	10.8%	-10.6%	4.8%	2.9%	-6.0%[1.9 µM]	-1.0%
CN(C)C=NC(=O)c1cc(C(=O)c2ccccc2)c[nH]1	-8.2%	25.1%	.	5.5%	-23.8%	.
O=C1NCN(c2ccccc2)C12CCN(c1nnnn1-c1ccccc1)CC2	22.4µM*	-0.8%[9.22 µM]	-10.2%	-1.1%	13.1%	-5.7%
N[C@](CC1c2ccccc2Oc2ccccc21)(C(=O)O)[C@@H]1C[C@@H]1C(=O)O	1.4%	.	.	-13.4%	-6.1%	-15.4%
CC1(C)Oc2ccc(C(=O)NN)cc2NC1=O	1.58µM*	-6.6%	.	33.7%	-46.9%	.
CCN(Cc1cc(Cl)cc(C)c1O)Cc1c(O)ccc2ccccc12	-2.0%[13.5 µM]	.	.	.	-14.8%[10 µM]	-5.5%
CN(C)C(=O)CCSc1nnc(-c2ccco2)o1	5.5%	21.3%	-18.0%[9.22 µM]	-1.3%	-39.4%	.
O=C(CN1CCN(c2ncccn2)CC1)NCc1ccccc1	?	8.9%	0.6%	-9.7%	5.1%	-8.6%
CCCCCN1C=CC=C/C1=C\C=C(C#N)C#N	0.447µM*	-5.4%[9.22 µM]	.	-3.9%	8.3%[10 µM]	.
Cc1nc2cnc(N3CCN(C)CC3)nc2n(-c2ccccc2)c1=O	?	.	2.1%	.	-313.5%	.
O=C(CSc1ccccc1Cl)N1CCC(c2nc3ccccc3s2)CC1	12.6µM*	?	?	-5.4%	-27.8%	-4.0%
COc1ccccc1/C=C1\SC(=S)N(N2C(=O)CCCC2=O)C1=O	25.1µM*	1.8%[9.22 µM]	?	-4.0%	20.8%	.
Cc1cccc(/C=N/N(CCO)C2=NS(=O)(=O)c3ccccc32)c1	?	10.2%	?	-1.8%	-52.3%	.
SMILES	ALDH1A1 block	HttQ103 aggreg	LMNA splice mod	KDM4E inh	HTT cytoprotect	HPGD block
CCn1c(=O)cc(SCC(=O)N2CCCCC2)c2ccccc21	20µM*	?	?	?	1.1%	7.94µM*
Cc1noc2ncnc(N3CCCC(C(=O)Nc4cccc(C(F)(F)F)c4)C3)c12 (stereo not drawn)	.	.	0.9%[46 µM]	.	.	.
CCC/C=C(\CCC)C(NS(=O)(=O)c1ccc(-c2ccccc2)cc1)c1ccc(C(=O)OC)cc1 (stereo not drawn)	-9.1%	.	.	-2.1%	-11.4%	-9.7%
C/C(N)=C(/C#N)C(=O)CSc1nn(-c2ccc(Cl)cc2)c(=S)s1	4.8%	?	-6.5%[9.22 µM]	-3.8%	-96.4%	.
CC(C)N(Cc1ccccc1)C(=O)/C=C/c1ccccc1[N+](=O)[O-]	5.62µM*	5.9%[9.22 µM]	?	-22.2%	16.9%[10 µM]	.
C[C@@H]1CCC[C@H](C)N1	11.8%[20.9 µM]	-5.7%[20.6 µM]	-14.6%	-1.3%[25.5 µM]	-13.4%[40.3 µM]	-2.2%
Cc1cc(C(=O)NCC(=O)OCC(=O)Nc2ccc(OC(F)F)cc2)ccc1[N+](=O)[O-]	3.16µM*	6.1%	9.7%	-9.4%	24.8%[10 µM]	-26.6%
O=C(N/N=C/c1c(O)ccc2ccccc12)c1cccc(C(F)(F)F)c1	-14.1%	3.98µM*	?	25.1µM*	.	?
Cc1c(C(=O)NN)sc(-c2ccccc2)c1C#N	1.26µM*	-10.2%	.	-14.8%	-20.0%	.
O=c1nc2n(c3sc4c(c13)CCCC4)C(CBr)CS2 (stereo not drawn)	12.6µM*	14.3%	?	4.2%	14.5%	?
COCCN1CCN(Cc2cn[nH]c2-c2cc3ccccc3o2)CC1	?	-11.6%[9.22 µM]	.	4.9%	1.4%[10 µM]	.
COC(=O)C(CC(=O)O)NCc1ccco1 (stereo not drawn)	.	-20.1%[9.22 µM]	.	-11.9%	-4.5%[10 µM]	.
COc1ccc(C2N=C(N)Nc3nc4ccccc4n32)cc1 (stereo not drawn)	.	.	0.5%[46 µM]	.	.	.
O=C(C[n+]1ccc(C(=O)NCc2ccccc2)cc1)c1ccc(OC(F)F)cc1	?	-8.9%	.	?	-132.2%	.
CCc1ccc(NC(=O)c2cc(S(=O)(=O)N3CCCC3)ccc2F)cc1	.	.	-17.9%[46 µM]	.	.	.
CCC1CN(C(=O)C2CCN(S(=O)(=O)c3c(C)noc3/C=C/c3ccc(C)cc3)CC2)c2cc(C)ccc2O1 (stereo not drawn)	.	.	-11.3%[46 µM]	.	.	.
Cc1cnc(CNc2ncnc3ccc(-c4c(C)noc4C)cc23)cn1	-7.5%	.	7.08µM*	.	-52.5%	.
Cc1cc(C)n2nc(/C(C#N)=C/c3ccccn3)c(C#N)c2n1	14.1µM*	?	?	?	-3.7%[10 µM]	.
CCn1c(=O)cc(OCC(=O)N2CCN(c3cccc(C(F)(F)F)c3)CC2)c2ccccc21	11.2µM*	-29.7%	1.7%	-5.6%	-90.6%	?
Cc1cc(=O)c2c(O)cc(O)c(C)c2o1	0.0%	.	.	-23.6%	14.5%	-18.4%
CC(=O)c1ccc(-c2cc([C@H]3[C@H]4C=CC[C@@H](C)[C@@H]4C(=O)N3Cc3ccccc3)ccc2F)cc1	.	13.8%[9.22 µM]	.	-2.0%	-19.7%[10 µM]	.
CN(C1CCCCC1)S(=O)(=O)Cc1ccccc1	-95.5%	-12.3%	7.0%	0.6%	-9.8%	17.8µM*
